Bioassay records (PubChem)
CYP2C9 inh: blockers of cytochrome P450 2C9 activity – biochemical, luminescence, ADME assay, primary screen | P11712 | CYP2C9 Supersomes, luciferin-H conversion | inhibition, % at 5 µM | hit rate 20% among 96,000;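 active = blocking of liver enzyme CYP2C9 beyond about 50% at 5 µM, limit read from the data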
DAT uptake mod: changed hDAT dopamine uptake under cocaine IC80, either direction, primary screen, cocaine antagonist project, cell-based, LLC-PK1 hDAT, [14C]-dopamine uptake, MLSMR | Sodium-dependent dopamine transporter (Homo sapiens), Q01959 | LLC-PK1 hDAT cells, [14C]-dopamine uptake with cocaine IC80; actives deviate in either direction | B-score at 10 µM | hit rate 1.3% among 110,000;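 active = Z score or B-score, a plate-position-corrected score, falls beyond the plate's 99.7% confidence bounds, in either direction; inactive = both scores lie inside the 99.7% bounds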;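 also: scored against the spread of the other compound wells on the same plate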
Target sequence (Q01959 whole entry, looked up): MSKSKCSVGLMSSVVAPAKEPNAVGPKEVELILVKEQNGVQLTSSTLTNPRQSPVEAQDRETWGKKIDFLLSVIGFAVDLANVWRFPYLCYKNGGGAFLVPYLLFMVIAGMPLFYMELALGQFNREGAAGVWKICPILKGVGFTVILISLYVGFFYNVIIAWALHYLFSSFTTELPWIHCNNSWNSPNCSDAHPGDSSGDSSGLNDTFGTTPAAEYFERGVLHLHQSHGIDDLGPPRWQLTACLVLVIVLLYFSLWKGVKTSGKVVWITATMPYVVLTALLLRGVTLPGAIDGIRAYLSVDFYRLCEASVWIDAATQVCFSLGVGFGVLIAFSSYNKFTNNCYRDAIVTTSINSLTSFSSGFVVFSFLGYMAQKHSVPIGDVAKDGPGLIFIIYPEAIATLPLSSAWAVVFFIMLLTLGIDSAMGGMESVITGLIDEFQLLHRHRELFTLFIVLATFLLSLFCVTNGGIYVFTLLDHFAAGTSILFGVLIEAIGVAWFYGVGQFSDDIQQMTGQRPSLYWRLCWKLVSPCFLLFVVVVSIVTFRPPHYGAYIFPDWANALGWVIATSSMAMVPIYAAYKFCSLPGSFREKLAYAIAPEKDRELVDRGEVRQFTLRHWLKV
CYP2C9 activ: human CYP2C9 activators, primary screen, biochemical, luminescence; recombinant CYP2C9, luciferin-H conversion; stronger effect = higher value; factor 1 = untreated enzyme, 0 = blocked; AID 1024, 2008; activation factor at 5 µM; Cytochrome P450 2C9 (Homo sapiens), P11712; hit rate 1.4% among 96,000;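 active = activation factor of 2 or more for CYP2C9 at a 5 µM dose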;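 also: 0 = sulfaphenazole-blocked wells and 1 = vehicle-only wells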
CYP2C19 inhib: blockers of cytochrome P450 2C19 activity – biochemical, luminescence, ADME assay, primary screen; CYP2C19 Supersomes, luciferin-H EGE luminescence, 30 min; hit rate 21% among 96,000; AID 778, 2007; P33261; inhibition, % at 5 µM;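 active = CYP2C19 inhibition above a set limit at 5 µM in the primary screen, cut at about 50% in these data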;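 also: plate controls were negative control wells for no effect and 2.5 mM tranylcypromine positive control for full effect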
D1 mod: D1 CRE-luciferase signal change, two-sided – cell-based, HEK293 D1, dopamine EC30, D1 allosteric modulator project, primary screen; dopamine EC30 potentiation; actives deviate in either direction; D(1A) dopamine receptor (Homo sapiens), P21728; hit rate 5.9% among 58,000; B-score at 10 µM;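 active = luminescence count or its row- and column-corrected plate score outside the 99.7% band of the plate's sample wells, on either side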
CYP2C19 activ: human CYP2C19 activators, primary screen, biochemical, luminescence. Cytochrome P450 2C19 (Homo sapiens), P33261. recombinant CYP2C19, luciferin-H EGE luminescence; stronger effect = higher value; 0 = fully inhibited enzyme, 1 = untreated enzyme. activation factor at 5 µM. 96,000 tested, under 10 active. AID 1025, 2008;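 active = activation factor of at least 2 at 5 µM in the primary screen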;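 also: 0 = wells with 2.5 mM tranylcypromine and 1 = vehicle-only wells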
The depositor's hits bear a star. An excerpt weighted towards active compounds, which were near 28% of everything screened.

Results for Cc1nn(Cc2ccccc2)c(Cl)c1C(=O)OCc1nnc(-c2ccccc2)o1 ?
CYP2C9 inh: 86*; DAT uptake mod: 0.54; CYP2C9 activ: 0.1; CYP2C19 inhib: 92*; D1 mod: -0.0017; CYP2C19 activ: 0.1

How did Cc1ccc(C(=O)CSC2=C(C#N)C(c3ccco3)CC(=O)N2)c(C)c1 (stereo not given) do in these assays?
CYP2C9 inh: 98*; DAT uptake mod: -0.7; CYP2C9 activ: 0; CYP2C19 inhib: 49; D1 mod: -0.51; CYP2C19 activ: 0.5

What do the screens show for `O=c1[nH]c(SCc2ccccc2Cl)nc2c1CCC2`?
CYP2C9 inh: 13; DAT uptake mod: 0.14; CYP2C9 activ: 0.9; CYP2C19 inhib: -8; D1 mod: 0.76; CYP2C19 activ: 1.1

Results for CCOC(=O)c1[nH]c(C)c(C(=O)Nc2ccc(C)c(Cl)c2)c1C ?
DAT uptake mod: -0.0016; D1 mod: -2.2

How did COc1cccc(C2C(C(=O)c3cc4cccc(OC)c4o3)=C(O)C(=O)N2c2cc(C)on2)c1OC (stereo not given) do in these assays?
CYP2C9 inh: 85*; DAT uptake mod: 2.3; CYP2C9 activ: 0.1; CYP2C19 inhib: 10; D1 mod: 0.58; CYP2C19 activ: 0.9

How did O=C(NCC1COc2ccccc2O1)C1CCCN(S(=O)(=O)c2cnc[nH]2)C1 (stereo not given) do in these assays?
CYP2C9 inh: 50*; DAT uptake mod: -0.087; CYP2C9 activ: 0.5; CYP2C19 inhib: 90*; D1 mod: 0.068; CYP2C19 activ: 0.1

What do the screens show for `COc1cccc(-n2c(SCC(=O)NCc3ccco3)nnc2-c2c[nH]c3ccccc23)c1`?
CYP2C9 inh: 59*; DAT uptake mod: 2.5; CYP2C9 activ: 0.4; CYP2C19 inhib: 66*; CYP2C19 activ: 0.3

How did COc1cccc(NC(=O)c2oc3ccccc3c2NC(=O)C(C)(C)C)c1 do in these assays?
CYP2C9 inh: 81*; DAT uptake mod: -0.28; CYP2C9 activ: 0.2; CYP2C19 inhib: 8; D1 mod: -1.5; CYP2C19 activ: 0.9

What do the screens show for `Cn1nc(-c2ccc(OCC(=O)Nc3cccnc3)cc2)c2ccccc2c1=O`?
CYP2C9 inh: 71*; DAT uptake mod: -0.16; CYP2C9 activ: 0.3; CYP2C19 inhib: 8; D1 mod: -0.012; CYP2C19 activ: 0.9

How did CCOc1ccc(CNn2nnnc2N)cc1 do in these assays?
CYP2C9 inh: 2; DAT uptake mod: -1.6; CYP2C9 activ: 1; CYP2C19 inhib: 4; CYP2C19 activ: 1

Results for CCOC(=O)N1CCN(S(=O)(=O)c2ccc3c(c2)oc(=O)n3C)CC1 ?
CYP2C9 inh: 0; DAT uptake mod: -0.34; CYP2C9 activ: 1; CYP2C19 inhib: 58*; D1 mod: -0.98; CYP2C19 activ: 0.4

What do the screens show for `CC1CCCC(C)N1CCNC(=O)C1CCN(S(=O)(=O)N2CCCCC2)CC1` (stereo not given)?
CYP2C9 inh: -6; DAT uptake mod: -0.55; CYP2C9 activ: 1.1; CYP2C19 inhib: 6; D1 mod: 0.42; CYP2C19 activ: 0.9

How did O=C(CCn1c(=O)[nH]c2ccsc2c1=O)N1CCN(c2cccc(Cl)c2)CC1 do in these assays?
CYP2C9 inh: 71*; DAT uptake mod: 1.2; CYP2C9 activ: 0.3; CYP2C19 inhib: 38; D1 mod: -0.055; CYP2C19 activ: 0.6

Results for CCSc1nnc(NC(=O)COc2cccc3ccccc23)s1 ?
CYP2C9 inh: 57*; DAT uptake mod: 0.59; CYP2C9 activ: 0.4; CYP2C19 inhib: 22; CYP2C19 activ: 0.8

How did COc1ccc2c(c1)C(=O)N(c1ccccc1)C(=O)C2 do in these assays?
CYP2C9 inh: 7; DAT uptake mod: -0.53; CYP2C9 activ: 0.9; CYP2C19 inhib: 19; CYP2C19 activ: 0.8

Results for CCCCC(c1nnnn1C1CCCC1)N1CCN(C2CCCCC2)CC1 (stereo not given) ?
CYP2C9 inh: 27; DAT uptake mod: -0.22; CYP2C9 activ: 0.7; CYP2C19 inhib: 12; D1 mod: -0.75; CYP2C19 activ: 0.9

Results for CCN1C=C(Cc2cccs2)C2=C(C1)C(c1cccs1)C(C#N)=C(N)O2 (stereo not given) ?
CYP2C9 inh: 56*; DAT uptake mod: 0.28; CYP2C9 activ: 0.4; CYP2C19 inhib: 31; D1 mod: -1.8; CYP2C19 activ: 0.7

Results for Cc1ccc(-c2ccc3c(c2)S(=O)(=O)c2ccccc2C3=O)cc1 ?
DAT uptake mod: 0.4

Results for Cc1ccc(-c2nc(CS(=O)(=O)CC(=O)N3CCc4ccccc4C3)c(C)o2)cc1 ?
CYP2C9 inh: 72*; DAT uptake mod: 0.51; CYP2C9 activ: 0.3; CYP2C19 inhib: 30; CYP2C19 activ: 0.7

What do the screens show for `COc1cccc2cc(/C(C)=N/Nc3nc(-c4cc(C)ccc4C)cs3)c(=O)oc12`?
CYP2C9 inh: 19; DAT uptake mod: 0.77; CYP2C9 activ: 0.8; CYP2C19 inhib: -18; CYP2C19 activ: 1.2

How did CC1CCc2c(sc3nc(C4CC4)nc(SCC(=O)NCc4ccco4)c23)C1 (stereo not given) do in these assays?
D1 mod: -1.7

What do the screens show for `CCCSc1nc(NCc2ccco2)c2c3c(sc2n1)COC(C)(C)C3`?
CYP2C9 inh: 56*; DAT uptake mod: 1.3; CYP2C9 activ: 0.4; CYP2C19 inhib: 39; CYP2C19 activ: 0.6

How did O=S(=O)(N/N=C1/CC(c2ccccc2)Oc2ccccc21)c1ccc(Br)cc1 (stereo not given) do in these assays?
CYP2C9 inh: 65*; DAT uptake mod: -0.97; CYP2C9 activ: 0.4; CYP2C19 inhib: 27; CYP2C19 activ: 0.7

How did O=C(NCC(=O)N(CC1CCCO1)C1(C(=O)NC2CCCCC2)CCCCC1)c1ccccc1 (stereo not given) do in these assays?
CYP2C9 inh: -2; DAT uptake mod: 0.064; CYP2C9 activ: 1; CYP2C19 inhib: -2; CYP2C19 activ: 1

How did COc1ccc(NC(=O)CN(c2ccc(C)cc2)S(=O)(=O)c2c(C)nn(C)c2C)cc1OC do in these assays?
CYP2C9 inh: 9; DAT uptake mod: -0.2; CYP2C9 activ: 0.9; CYP2C19 inhib: -3; CYP2C19 activ: 1

Results for Cc1ccc(C(=O)COc2nc(C)cc(C)c2C#N)cc1 ?
CYP2C9 inh: 17; DAT uptake mod: -0.44; CYP2C9 activ: 0.8; CYP2C19 inhib: 40; CYP2C19 activ: 0.6

Results for COCC(=O)NC1CCN(CC(=O)Nc2ccc(OC)cc2[N+](=O)[O-])CC1 ?
CYP2C9 inh: -20; DAT uptake mod: -0.011; CYP2C9 activ: 1.2; CYP2C19 inhib: 16; CYP2C19 activ: 0.8

How did COc1ccc(-n2c(Cc3cccs3)nnc2SCC(=O)Nc2ccc3c(c2)OCCO3)cc1 do in these assays?
CYP2C9 inh: 61*; DAT uptake mod: 1.5; CYP2C9 activ: 0.4; CYP2C19 inhib: 56*; D1 mod: -0.51; CYP2C19 activ: 0.4

Results for CCOC(=O)c1c(N)sc(C(O)(C(F)(F)F)C(F)(F)F)c1-c1ccc(Cl)cc1 ?
CYP2C9 inh: 86*; DAT uptake mod: -0.071; CYP2C9 activ: 0.1; CYP2C19 inhib: 62*; CYP2C19 activ: 0.4
